According to PubChem BioAssay:
Activity calls are given as the source filed them.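 How the source made its calls, unless noted: active means visually confirmed hit in the image check and inhibition above 20%; inconclusive means visually confirmed hit but inhibition not above 20%; inactive means no visual hit in the image check.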

How the values were obtained:
[1] = inhibitors of TNFa-induced NFkB p65 translocation, primary screen, imaging, HUVEC, MLSMR starter and 10KST1 sets (AID 438;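 active means inhibition above 20% together with a positive visual image hit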;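 further: compound added about 3h40 before a 20 min TNFalpha stimulation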;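 on inhibition: signal is the nuclear over cytoplasmic p65 intensity ratio per well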); conditions: HUVEC TNFa-induced p65 nuclear translocation; cell count: measured here: nuclei count (cytotoxicity indicator), at 2.08 µM unless noted; inhibition: at 2 µM, stronger effect = higher value unless noted
[2] = inhibitors of mutant huntingtin aggregation, primary screen, imaging, exon1htt(103Q)mCFP cells, high-content imaging (AID 483;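 active means visual image review flags a hit and inhibition of aggregation exceeds 20%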;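 further: compound exposure lasted 3 days before fixation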;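 on nuclei count: percent of the per-plate median nuclei count of sample wells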); conditions: exon1htt(103Q)mCFP cell line, aggregate imaging, at 2 µM; inhibition of aggregation: stronger effect = higher value; nuclei count: measured here: cell count, toxicity
[3] = inhibitors of E-selectin induction by TNFa, primary screen, imaging, HUVEC, immunofluorescence, MLSMR starter and 10KST1 sets (AID 487); conditions: HUVEC TNFalpha-induced E-selectin immunofluorescence imaging, at 2 µM; inhibition: stronger effect = higher value; nuclei count: measured here: cell number, toxicity;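 on inhibition: signal is fraction of cell area covered by stained E-selectin grains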;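 on nuclei count: 100% = median nuclei count of all wells on the same plate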
[4] = biological target: Voltage-gated potassium channel subunit beta-2 (Rattus norvegicus) (UniProt P62483); test: KvBeta enzyme negative modulators, primary screen, biochemical, NADPH fluorescence (AID 622;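 active means fluorescence slope higher than the sample average by over 3 SD, cut at about -0.22 in these data, passing the limit was not always enough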;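 further: slope of raw intensity against log time taken from 70 to 1610 s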); conditions: recombinant KvBeta, 4-cyanobenzaldehyde reduction, at 10 µM, stronger effect = higher value
Chain of Voltage-gated potassium channel subunit beta-2 (Rattus norvegicus) (P62483 whole entry, looked up): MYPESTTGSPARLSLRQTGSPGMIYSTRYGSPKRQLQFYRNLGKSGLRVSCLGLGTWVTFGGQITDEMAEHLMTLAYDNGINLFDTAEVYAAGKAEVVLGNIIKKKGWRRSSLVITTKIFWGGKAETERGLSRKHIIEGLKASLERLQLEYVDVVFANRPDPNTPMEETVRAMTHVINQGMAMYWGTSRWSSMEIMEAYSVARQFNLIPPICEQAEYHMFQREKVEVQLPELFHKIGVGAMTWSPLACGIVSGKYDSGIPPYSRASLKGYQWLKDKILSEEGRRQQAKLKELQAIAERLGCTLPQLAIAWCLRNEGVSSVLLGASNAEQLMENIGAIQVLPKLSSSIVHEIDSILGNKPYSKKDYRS

[5] = biological target: Voltage-gated potassium channel subunit beta-2 (Rattus norvegicus) (UniProt P62483); test: KvBeta positive modulators, primary screen, biochemical, NADPH fluorescence (AID 623;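 active means NADPH fluorescence slope more negative than the mean of all samples by about 3 SD, 99.7% confidence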;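 further: fluorescence intensity change per second fitted from 20 to 320 s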); conditions: Recombinant KvBeta, NADPH fluorescence decrease slope, 10 min; at 10 µM; stronger effect = lower value
[6] = biological target: Alpha-2C adrenergic receptor (Homo sapiens) (UniProt P18825); test: modulators of alpha2C/GIRK thallium flux, primary screen, cell-based, HEK293 alpha2C/GIRK1/2 (AID 624;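 active means fluorescence slope after compound addition differing from the mean of all screened samples at 99.7% confidence, in either direction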;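 further: slope of fluorescence ratio to pre-addition baseline per second over 15 to 24 s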); conditions: thallium flux BTC fluorescence, at 10 µM, actives lie on both sides
Chain of Alpha-2C adrenergic receptor (Homo sapiens) (P18825 whole entry, looked up): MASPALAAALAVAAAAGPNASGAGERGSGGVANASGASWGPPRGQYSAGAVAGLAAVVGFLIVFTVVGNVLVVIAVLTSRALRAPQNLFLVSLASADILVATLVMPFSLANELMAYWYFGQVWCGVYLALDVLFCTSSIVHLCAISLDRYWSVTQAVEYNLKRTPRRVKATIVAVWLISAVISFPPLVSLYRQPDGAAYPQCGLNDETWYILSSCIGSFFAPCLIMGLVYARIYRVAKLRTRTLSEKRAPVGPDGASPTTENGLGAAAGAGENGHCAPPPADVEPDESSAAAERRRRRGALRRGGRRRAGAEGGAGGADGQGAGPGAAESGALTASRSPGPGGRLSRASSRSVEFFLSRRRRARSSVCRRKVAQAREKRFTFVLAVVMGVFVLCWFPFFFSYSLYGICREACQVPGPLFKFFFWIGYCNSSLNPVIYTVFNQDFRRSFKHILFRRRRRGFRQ

[7] = inhibitors of larval lipid processing in zebrafish, primary screen, whole organism, PED6 fluorescence, gall bladder and intestine (AID 686;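 active means a full or partial loss of lipid-probe fluorescence in the fish gall bladder, intestine or both, judged by eye; inactive means no fluorescence loss, or compound toxic to the fish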;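 further: larvae 5 to 7 days old with five fish per well; signal comes from phospholipase A2 cleavage of quenched PED6 carried via bile; overnight exposure to compound and PED6 before scoring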); conditions: Zebrafish larvae PED6 lipid processing, fluorescence scoring
[8] = inhibitors of Sendai virus-induced IRF3 signaling, primary screen, TLR/RLR signaling modifier project, cell-based, Sendai virus stimulus, luciferase, 10K MLSCN set (AID 602276;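 active means inhibition at or above 50% at 10 µM; inactive means inhibition below 50%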;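 further: firefly luciferase from ISG56 promoter only with Renilla not read in this screen; 0% = Sendai virus plus DMSO and 100% = medium plus DMSO without virus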); conditions: HEK293 RL24 IRF3 luciferase reporter, at 10 µM, stronger effect = higher value
[9] = inhibitors of poly I:C-induced TLR3 signaling, primary screen, cell-based, poly I:C stimulus, luciferase, 10K MLSCN set (AID 602277;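 active means inhibition of the reporter signal at or above 50%; inactive means inhibition below 50%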); conditions: HEK293-TLR3 RL24 IRF3 luciferase reporter, at 10 µM, stronger effect = higher value
[10] = biological target: Muscarinic acetylcholine receptor M4 (Homo sapiens) (UniProt P08173); test: compounds altering M4/GIRK thallium flux, either direction, primary screen, M4 allosteric agonist project, cell-based, HEK293 M4/GIRK, BTC-AM (AID 625;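 active means fluorescence slope after compound addition differing from the mean of all tested samples at 99.7% confidence, mostly higher but some lower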;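 further: thallium influx through GIRK channels coupled to M4 in HEK293 cells with BTC-AM dye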); conditions: at 10 µM, actives lie on both sides
Chain of Muscarinic acetylcholine receptor M4 (Homo sapiens) (P08173 whole entry, looked up): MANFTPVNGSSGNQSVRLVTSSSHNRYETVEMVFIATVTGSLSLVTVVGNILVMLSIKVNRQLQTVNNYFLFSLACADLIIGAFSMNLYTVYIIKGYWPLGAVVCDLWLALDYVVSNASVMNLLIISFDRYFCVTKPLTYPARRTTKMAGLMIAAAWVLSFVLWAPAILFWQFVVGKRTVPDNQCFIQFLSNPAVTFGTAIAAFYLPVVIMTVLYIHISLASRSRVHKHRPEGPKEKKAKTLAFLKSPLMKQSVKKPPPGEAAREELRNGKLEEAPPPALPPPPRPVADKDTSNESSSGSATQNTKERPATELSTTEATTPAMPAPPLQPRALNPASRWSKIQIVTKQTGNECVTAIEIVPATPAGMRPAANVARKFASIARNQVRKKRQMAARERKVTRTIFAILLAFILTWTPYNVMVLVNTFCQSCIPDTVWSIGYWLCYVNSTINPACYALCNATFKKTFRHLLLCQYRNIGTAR

Compound | cell count [1] | inhibition [1] | inhibition of aggregation [2] | nuclei count [2] [%] | inhibition [3] | nuclei count [3] [%] | fluorescence slope [4] | NADPH fluorescence slope [5] | slope [6] | outcome [7] | inhibition [8] | inhibition [9] | fluorescence slope [10]
O=C(C1CCCN(c2nnc(-n3cccc3)s2)C1)N1CCC2(CC1)OCCO2 (configuration not stated) | 597 | -2.2% (inactive) | 1.5% (inactive) | 115 | 8.1% (inactive) | 92.8 | -0.388 (inactive) | -4.5e-05 (inactive) | 0.00502 (inactive) | inactive | -2.39% (inactive) | -5.8% (inactive) | 
COc1ccc(CCNC(=O)c2c(N)n(CCN3CCOCC3)c3nc4ccccc4nc23)cc1 | 403 | 9.5% (inactive) | -9.7% (inactive) | 90.9 | -157% (inactive) | 115 | -0.454 (inactive) | -7.3e-05 (inactive) |  |  | -3.7% (inactive) | -28.7% (inactive) | 0.00515 (inactive)
Cc1ccc(O)c(CN2CCN(c3ccccc3)CC2)c1 | 307 | 1% (inactive) | -4.7% (inactive) | 95.9 | -91.9% (inactive) | 120 | -0.202 (inactive) | -1.8e-05 (inactive) |  |  | 12% (inactive) | 15.6% (inactive) | 0.00457 (inactive)
Cc1oc2ccc(OC(=O)N(C)C)cc2c1C(=O)OC(C)C | 450 | 0.8% (inactive) | 1.1% (inactive) | 99.7 | -78.3% (inactive) | 155 | -0.606 (inactive) | -3.3e-05 (inactive) | 0.00801 (inactive) |  | 9.46% (inactive) | -11.8% (inactive) | 
O=C(CN1C(=O)CN=C(c2ccccc2)c2ccccc21)NCc1ccco1 | 519 | -2.9% (inactive) | -13.4% (inactive) | 99.4 | -66.7% (inactive) | 142 | -0.571 (inactive) | -6.4e-05 (inactive) |  |  | -12.7% (inactive) | -12.1% (inactive) | 0.00595 (inactive)
O=C(Cn1cc(C(=O)c2ccccc2)c2ccccc21)NCc1ccco1 | 229 | -1.4% (inactive) | 3.1% (inactive) | 89.8 | -0.3% (inactive) | 103 | -0.567 (inactive) | -1.5e-05 (inactive) |  |  | -5.96% (inactive) | -16.8% (inactive) | 0.00474 (inactive)
CCOC(=O)C1CCCCC12C(C#N)=C(N)Oc1n[nH]c(C)c12 (configuration not stated) | 733 | -5.8% (inactive) | -12% (inactive) | 104 | -6.6% (inactive) | 110 | -0.637 (inactive) | 1.2e-05 (inactive) |  |  | 17.2% (inactive) | 21.9% (inactive) | 0.00575 (inactive)
COC(=O)c1cncn1C(C)c1ccccc1 (configuration not stated) | 671 | -3.4% (inactive) | -10.9% (inactive) | 97.9 | -88.8% (inactive) | 110 | -0.488 (inactive) | -2.9e-05 (inactive) | 0.0055 (inactive) |  | -53.9% (inactive) | 13.1% (inactive) | 
CC12CCCCC1=[N+]([O-])CN2O (configuration not stated) | 725 | -10% (inactive) | -27.6% (inactive) | 99.9 | -15.8% (inactive) | 118 | -0.554 (inactive) | 1.5e-05 (inactive) |  |  | -0.121% (inactive) | 6.9% (inactive) | 0.0045 (inactive)
COC(=O)C1C2c3ccccc3OC1(C)N=c1s/c(=C/c3cnn(C)c3C)c(=O)n12 (configuration not stated) | 469 | 10.9% (inactive) | 0.9% (inactive) | 115 | -82.7% (inactive) | 112 | -0.332 (inactive) | -4.9e-05 (inactive) | 0.00428 (inactive) |  | 15.6% (inactive) | 23.4% (inactive) | 
O=C(Cc1ccccc1)OC(COCc1ccccc1)CN1CCOCC1 (configuration not stated) | 314 | -7.8% (inactive) | -19.1% (inactive) | 77.8 | -56.9% (inactive) | 117 | -0.37 (inactive) | 2.9e-05 (inactive) |  |  | 2.92% (inactive) | 10.1% (inactive) | 0.00718 (inactive)
COc1ccc(CN2CCN(C(=O)Cc3ccccc3)CC2)c(OC)c1 | 402 | 2.1% (inactive) | 8% (inactive) | 94 | -13.2% (inactive) | 114 | -0.6 (inactive) | 1.9e-05 (inactive) | 0.00526 (inactive) |  | 15.3% (inactive) | 25.6% (inactive) | 
C=CCOC(=O)COc1cc(C)cc2oc(=O)c3c(c12)CCC3 | 609 | 6% (inactive) | 20.1% (inactive) | 85.8 | 75.7% (active) | 49.1 | -0.254 (inactive) | -4.4e-05 (inactive) | 0.00532 (inactive) | inactive | -1.05% (inactive) | 99.1% (active) | 
COc1ccccc1CN1CCN(C(=O)Cc2ccccc2)CC1 | 466 | 5.9% (inactive) | 2.7% (inactive) | 101 | 18.9% (inactive) | 112 | -0.326 (inactive) | 3.1e-06 (inactive) | 0.00694 (inactive) | inactive | -1.53% (inactive) | 3.43% (inactive) | 
